# Screens (PubChem)
# Hits are enriched below; roughly 3% of the tested compounds scored in any of these assays.
# Tau fluor cs: counter-screen for tau fibril formation inhibitors; AID 1463; 280,000 tested, 0.93% active; tau K18 P301L Alexa594 fluorescence, heparin fibrillization; Potency, µM (highest dose often 57.7 µM), for the others: at the top dose activity change, negative = decrease; note: nearly all actives have a fitted effect of over 55% in size
#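 Human tau K18 P301L (15 uM unlabeled, 0.24 uM Alexa 594-labeled) in 100 mM sodium acetate pH 7 with 20 uM heparin, 6 hr at 37 C. ThT 30 uM added, 1 hr ambient; Alexa 594 FP and total fluorescence read at 555/632 nm.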
# Tau ThT inhib: tau fibrillization inhibition (ThT binding) | P10636 | recombinant tau K18 P301L, heparin-induced fibrillization, ThT fluorescence | Potency, µM (highest dose often 57.4 µM), without a hit: at the top dose activity, negative = inhibition, most hits filed as inhibitors | 270,000 tested, 2.1% active | AID 1460; note: nearly all actives have a fitted effect of over 55% in size
# Target sequence (P10636 561-689 P618L limits assumed): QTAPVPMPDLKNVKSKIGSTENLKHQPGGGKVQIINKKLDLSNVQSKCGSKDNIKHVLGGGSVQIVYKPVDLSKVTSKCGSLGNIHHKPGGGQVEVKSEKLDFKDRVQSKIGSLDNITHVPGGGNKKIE
#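 Using a mix of unlabeled (15 uM) and Alexa 594-labeled (0.24 uM) tau K18 P301L, heparin-triggered fibrillization over 6 hr at 37 C was scored by ThT fluorescence.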
# TR SRC2 fluor cs: counter-screen for TRb-SRC2 inhibitors: fluorescence interference. TRb/SRC2 Texas Red total fluorescence interference. Potency, µM (doses to about 106 µM), for the others: at the top dose fluorescence change, negative = quenching. 280,000 tested, 0.29% active; active = well fitted curve in either direction with a large enough effect; inconclusive = small, poorly fitted or top-dose-only effect
#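 Human TRb ligand-binding domain at 0.6 uM with 20 nM Texas Red SRC2 peptide in Tris buffer containing 1 uM T3 and 5% DMSO, incubated with compound 5 h at ambient temperature. Total fluorescence (555/632 nm) calculated as parallel + 2 × perpendicular.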
# Tau fibril FP: blocks human tau fibril formation measured by polarization. P10636. K18 P301L tau heparin fibrillization, Alexa594 FP, 6 h. 280,000 tested, 0.39% active. Potency, µM (titrated, usually from 57.7 µM), without a hit: top-dose activity, negative = inhibition, hits mostly inhibitors; note: nearly all actives have a fitted effect of over 55% in size
#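 Compound effects on tau fibrillization are measured by Alexa 594 fluorescence polarization (ex 555, em 632 nm). K18 P301L tau is used at 15 uM with 0.24 uM labeled tracer, and 20 uM heparin induces aggregation over 6 hr at 37 C.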
# TRb SRC2 PPI: TRbeta-SRC2 interaction inhibition; AID 1469; 280,000 tested, 0.065% active; Potency, µM (titrated, usually from 106 µM), without a hit: at the top dose activity change, negative = inhibition, actives largely listed as inhibitors; TRbeta-SRC2 peptide binding, fluorescence polarization; receptor liganded with 1 µM T3;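 note: plate controls were bound peptide for no effect and peptide without receptor for full effect; nearly all actives have a fitted effect of over 50% in size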
# Target sequence (P10828 whole entry, looked up): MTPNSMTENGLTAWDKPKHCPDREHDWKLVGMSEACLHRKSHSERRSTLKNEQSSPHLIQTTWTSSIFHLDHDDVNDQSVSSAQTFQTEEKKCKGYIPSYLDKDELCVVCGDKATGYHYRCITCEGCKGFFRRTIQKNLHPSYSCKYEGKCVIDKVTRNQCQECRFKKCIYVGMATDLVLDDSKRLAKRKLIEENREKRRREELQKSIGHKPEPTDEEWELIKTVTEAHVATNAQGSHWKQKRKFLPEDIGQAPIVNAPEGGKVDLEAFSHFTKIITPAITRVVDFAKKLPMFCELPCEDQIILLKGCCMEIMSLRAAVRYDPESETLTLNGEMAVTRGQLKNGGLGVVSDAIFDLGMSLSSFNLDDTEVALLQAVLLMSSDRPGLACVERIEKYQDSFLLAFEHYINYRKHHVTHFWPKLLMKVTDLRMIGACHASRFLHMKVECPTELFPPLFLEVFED
#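 Human TRb LBD (0.6 uM) plus Texas Red-labeled SRC2 peptide (20 nM), 1uM T3, 5% DMSO, 5 hr at ambient temperature. Decreased polarization (555/632 nm) flags inhibition; data normalized to free and bound peptide controls.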
# Active calls of the source: *; u = inconclusive; x = not tested or not shown; [ ] = dose if it differs, or a comment. Unless noted, calls come from the whole dose curve; as a rule, active = well fitted curve in the direction sought with a large enough effect; inconclusive = small, poorly fitted or top-dose-only effect, or another doubt; inactive = no such curve, though single readings can be large; an effect the other way counts as inactive or inconclusive. Unless noted, % is set by controls: 0 for no effect and ±100 for the full control effect; potency is the fitted concentration of half-maximal effect.
SMILES,Tau fluor cs,Tau ThT inhib,TR SRC2 fluor cs,Tau fibril FP,TRb SRC2 PPI
O=C(COc1ccc(Cl)cc1)Nc1sc2c(c1C(=O)Nc1cccc(Cl)c1)CCCC2,-8.0%,12.6µM*,5.8%,u,2.6%
CCOc1ccc(-c2oc3cc(Cl)ccc3c(=O)c2O)cc1OC,-24.6%,u,0.8%,1.4%,-2.5%
COc1ccc(N2CCN(C(=O)c3cccc(NC(=O)c4nsc5ccccc45)c3)CC2)cc1,u,u,-3.4%,6.7%,3.3%
Cc1c(CC(=O)NCCc2ccccc2)c(=O)oc2c(C)c3occ(C(C)(C)C)c3cc12,7.1%,8.4%,-1.2%,-0.8%,2.6%
COC(=O)c1c(OC)cc2c(c1C)Oc1c(Cl)c(O)c(Cl)c(C)c1C(=O)O2,-16.3%,u,0.1%,1.3%,-3.1%
CCOC(=O)c1c(NC(=O)c2nc(S(C)(=O)=O)ncc2Cl)sc(C(C)=O)c1C,u,22.4µM*,4.8%,u,-5.2%
CN=Cc1nc(-c2ccccc2)oc1O,-9.2%,-11.7%,-7.5%,1.8%,-13.5%
Cn1nnnc1SCCNCc1ccccc1OCc1ccccc1F,-24.1%,-17.1%,10µM*[quencher],-4.0%,-4.5%
COc1ccc2c(c1)OCc1c-2oc2cc(OC)ccc12,u,8.91µM*,-0.2%,u,4.3%
COC(=O)c1ccc(NC(=O)CN(c2cccc(C(F)(F)F)c2)S(C)(=O)=O)cc1,u,9.9%,3.3%,u,-0.3%
CC(/C=N/Nc1nnc2c(n1)[nH]c1ccccc12)=C\c1ccco1,u,6.31µM*,-2.5%,-12.4%,-14.8%
COc1ccc2nc(Nc3ccccc3OC)sc2c1,u,12.6µM*,-6.0%,10.4%,-1.1%
COC(=O)c1c(-c2cccs2)csc1NC(=O)c1ccc(Br)cc1,-23.8%,15.8µM*,u,u,-8.6%
CN(CCO)c1nc(N)c2c(N)nc3c(c2c1C#N)CC(=O)N3C1CCCC1,u,28.2µM*,-1.9%,u,u
COc1ccc(NC(=O)CCCN2C(=O)/C(=C\c3ccco3)SC2=S)cc1,u,15.8µM*,u,u,u
Cc1cccc(N2C(S)=C(C#N)C(=O)NC2c2cccs2)c1 (stereo not given),-28.6%,31.6µM*,0.8%,u,3.7%
Cc1cc(C(=O)N2CCN(c3cccc(C)c3C)CC2)c2c(C)nn(-c3ccccc3)c2n1,-16.2%,-17.1%,5.2%,-3.8%,5.6%
CC1CCC(C(=O)O)NC1c1cccc(N2CCCC2=O)c1 (stereo not given),-3.1%[11.6 µM],-0.4%[11.5 µM],u,-1.8%[11.6 µM],3.8%[11.2 µM]
CNC(=S)N=Nc1c(O)[nH]c2ccc(C(C)C)cc12,u,15.8µM*,-4.4%,-3.5%,2.0%
Cc1nn(C)c(Sc2ccccc2N)c1[N+](=O)[O-],-17.9%,31.6µM*,-2.0%,u,-8.8%
O=C(O)c1cccc(Cn2c(Cl)c(/C=N/NC(=O)c3ccc(O)cc3)sc2=O)c1,-3.5%,x,-0.4%,-3.8%,0.0%
COc1ccc(/C=N/OCC(=O)N=Nc2c(O)[nH]c3ccc(Br)cc23)cc1,u,5.01µM*,-0.5%,u,-7.2%
Cc1cccn2c(=O)c(/C=C(\C#N)C(=O)NC3CCS(=O)(=O)C3)c(N3CCC(C(N)=O)CC3)nc12 (stereo not given),1.5%,2.3%,0.0003µM*[quencher],0.1%,-19.7%[53 µM]
Cc1ccc2c(=O)cc(C(=O)Nc3cccc(C(F)(F)F)c3)oc2c1C,3.5%,5.9%,-12.4%,-8.3%,3.4%
O=C(C1COc2ccccc2O1)N(Cc1cccnc1)c1nc2ccc(Cl)cc2s1 (stereo not given),-13.7%,-14.6%,-0.8%,2.4%,-5.8%
SMILES,Tau fluor cs,Tau ThT inhib,TR SRC2 fluor cs,Tau fibril FP,TRb SRC2 PPI
O=c1[nH][nH]c(-c2ccccc2O)c1C(C[N+](=O)[O-])c1ccc(Cl)cc1Cl (stereo not given),-29.8%,-17.5%,-0.4%,0.0%,-1.3%
CC1(C(=O)NC2CCCCC2)Cc2ccccc2C(=O)N1Cc1ccc(F)cc1 (stereo not given),-16.9%,-13.5%,31.6µM*[quencher],-4.3%,-9.2%
CCCCOC(=O)c1ccc(NC(=O)Nc2ccc(OC)c(OC)c2)cc1,6.31µM*[quencher],u,-2.7%,-8.7%,-4.9%
Cc1nc(N2CCOCC2)c2nc(-c3ccccc3)n(CCN(C)C)c2n1,-5.3%,-9.1%,-0.9%,5.5%,-4.2%
Nc1ccc(-c2nc3ccc(N)cc3s2)cc1,u,11.2µM*,-12.2%,1.3%,5.4%
COc1ccc(NC(=O)c2oc3ccccc3c2NC(=O)Cc2cccs2)c(OC)c1,u,-0.5%,-1.4%,-4.9%,-3.8%
COC(=O)C(CC(C)C)NC(=O)C(N)Cc1ccccc1 (stereo not given),1.8%,3.3%,-2.4%,-5.4%,0.9%
O=C(Nc1ccc(Cl)c(-c2nc3ccccc3[nH]2)c1)c1ccc2c(c1)OCO2,u,u,-5.4%,17.8µM*,0.5%
COc1ccc(Cl)cc1NC(=O)Cn1cnc2c1c(=O)n(C)c(=O)n2C,-4.1%,0.8%,-3.1%,-5.7%,-3.8%
CCCN1CCCc2ccccc21,-14.2%,-10.6%,-1.9%,-1.3%,-7.7%
COc1cc(NC(=O)c2nn(C)c3c2COc2ccccc2-3)cc(OC)c1OC,4.7%,-6.1%,1.0%,-3.0%,3.1%
COc1ccc(-c2noc(CSc3nc(N)cc(=O)[nH]3)n2)cc1OC,-1.4%,-13.2%,-2.9%,-0.5%,-0.3%
CN(C)C(=S)N=Nc1[nH]c2ccccc2c1O,-24.5%,15.8µM*,-1.4%,-23.3%,1.8%
CCCN(CCC)c1nn2c(=O)c(C(=O)NCc3cccc(OC)c3)cnc2s1,-6.2%,-3.7%,-14.9%,6.0%,-3.9%
CCOC(=O)c1cccc(NC(=O)c2cncc(Br)c2)c1,-1.3%,-1.8%,1.3%,0.6%,-0.6%
N#CC1=C(N)Oc2c(O)cc3ccccc3c2C1c1ccsc1 (stereo not given),15.8µM*[quencher],u,9.6%,u,5.2%
CC(=O)N(C)C1=C(O)c2ccccc2C(=O)C1=O,-21.1%,28.2µM*,-3.5%,u,5.4%
CN(C)c1ccc(CNC(=O)CN2C(=O)CCn3nc(-c4cn(C)c5ccccc45)cc32)cc1,-28.0%,-10.7%,-5.9%,13.2%,-1.9%
Cc1ccccc1NS(=O)(=O)c1ccc2[nH]cc(C(=O)NC(C)c3ccccc3)c(=O)c2c1 (stereo not given),u,12.2%,-2.4%,25.1µM*,-0.4%
CCCCN(CC)c1nc(C)nc2c1c(C)c(C)n2-c1c(C)cc(C)cc1C,x,x,-0.3%,x,-0.4%
CCOC(=O)c1cnc(SC2CCc3ccccc3C2=O)nc1N (stereo not given),u,28.2µM*,-7.1%,u,-1.3%
O=C(Nc1ccccc1C(F)(F)F)c1ccc(F)c(S(=O)(=O)N2CCc3ccccc3C2)c1,u,-6.3%,-1.2%,-19.2%,2.2%
Cc1cc(C)n2nc(N)c(N=Nc3ccc4c(c3)OCO4)c2n1,7.6%,6.7%,-3.0%,3.6%,14.0%
